In the library only some 7.4% were active in any assay of this set; here they are far more common.
Luc counter – Kinase-Glo luciferase inhibition (counter-screen); Q27757; 200,000 compounds, 0.28% hits; AID 1379; Kinase-Glo luciferase, ATP luminescence, 8 min; Potency, µM (titrated, usually from 38.3 µM), hits mostly inhibitors; also: nearly all actives have a fitted effect of over 60% in size
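Luminescence was the read-out, taken after 8-minute incubation at ambient temperature. Luciferase turned over luciferin with 10 uM ATP in imidazole pH 7.2 buffer containing KCl, MgCl2, Tween 20 and BSA.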
SMN2 splice enh – enhancers of SMN2 splice variant expression. AID 1458. 210,000 compounds, 2.8% hits. Potency, µM (doses to about 46.1 µM), most hits filed as activators. HEK293 SMN2-luciferase splicing reporter, luminescence, 30-36 h; also: nearly all actives have a fitted effect of over 55% in size
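HEK293 cells carry an SMN2 […]–luciferase reporter in which exon 7 inclusion puts luciferase in frame. Cells were plated 10-12 h before compound addition, then incubated 30-36 h at 37C. ONE-Glo luminescence was read; sodium butyrate at 4.5 mM final served as control.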
Rab9 promoter act – activates the Rab9 promoter. Huh7 Rab9 promoter-luciferase reporter, luminescence, 24 h. Potency, µM (titrated, usually from 9.22 µM), hits mostly activators. 320,000 compounds, 2.8% hits; also: nearly all actives have a fitted effect of over 60% in size
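Measured in stably transfected Huh7 cells bearing a Rab9 promoter–luciferase construct: 24 h compound treatment at 37 °C, followed by luminescence detection.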
FLuc counter – counter-screen for miR-21 project: firefly luciferase inhibitors or activators; purified FLuc, Km substrates, luminescence inhibition; Potency, µM (series often up to 57.5 µM), usual class: inhibitors; P08659; AID 588342; 360,000 compounds, 6.9% hits; also: nearly all actives have a fitted effect of over 55% in size
Target sequence (P08659 whole entry, looked up): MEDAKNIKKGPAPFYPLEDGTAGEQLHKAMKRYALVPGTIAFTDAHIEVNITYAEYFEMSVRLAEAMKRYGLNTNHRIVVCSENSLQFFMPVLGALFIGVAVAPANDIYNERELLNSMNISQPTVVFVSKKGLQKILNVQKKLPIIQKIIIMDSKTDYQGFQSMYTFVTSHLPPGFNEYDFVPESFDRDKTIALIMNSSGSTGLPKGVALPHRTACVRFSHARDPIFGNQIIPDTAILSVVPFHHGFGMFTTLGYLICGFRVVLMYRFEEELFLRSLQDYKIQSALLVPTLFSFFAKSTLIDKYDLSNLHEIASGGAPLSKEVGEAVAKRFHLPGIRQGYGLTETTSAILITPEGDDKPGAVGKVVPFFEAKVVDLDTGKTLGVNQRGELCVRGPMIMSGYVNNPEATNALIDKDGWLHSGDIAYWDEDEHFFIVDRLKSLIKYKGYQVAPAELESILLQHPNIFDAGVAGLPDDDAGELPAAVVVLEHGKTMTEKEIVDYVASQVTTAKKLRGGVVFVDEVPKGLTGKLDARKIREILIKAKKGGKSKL
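Purified P. pyralis luciferase, 10 nM final, with Km-level 10 uM D-luciferin and 10 uM ATP in 50 mM Tris acetate pH 7.5, 10 mM Mg acetate, 0.01% Tween-20, 0.05% BSA; 6-point qHTS titration about 60 µM downward; luminescence read.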
NPC1 prom act – activates the NPC1 promoter. Huh7 NPC1 promoter luciferase reporter, 24 h. Potency, µM (highest dose often 9.22 µM), most hits filed as activators. AID 485313. 320,000 compounds, 2.4% hits; also: nearly all actives have a fitted effect of over 60% in size
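NPC1 promoter–luciferase Huh7 cells; 24 h compound; luminescence.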
ELG1 genotoxic – genotoxicity induction in ELG1-luciferase HEK293T cells. HEK293T ELG1-luciferase reporter, luminescence, 16 h. Potency, µM (top dose mostly 46 µM), hits mostly activators. 330,000 compounds, 1.3% hits; also: nearly all actives have a fitted effect of over 60% in size
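After overnight (16 hr) compound treatment at 37 °C, ELG1-luciferase HEK293T cells were lysed with ONE-Glo; luminescence quantified 30 min later at room temperature.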
Of the large screens only hits and unclear results are named; the others gave an inactive call. Calls follow the shape of the dose curve; as a rule, active = well fitted curve in the direction sought with a large enough effect; inconclusive = small, poorly fitted or top-dose-only effect, or another doubt; inactive = no such curve, though single readings can be large; an effect the other way counts as inactive or inconclusive.

O=C(O)c1cc(-c2ccc(Br)s2)nc2ccccc12	FLuc counter 8.5µM (no result: Luc counter, SMN2 splice enh)
O=C(Nc1ccc(F)cc1Cl)c1cnc(N2CCOCC2)c2ccccc12	none (no result: Luc counter, SMN2 splice enh, Rab9 promoter act, NPC1 prom act, ELG1 genotoxic)
COc1cccc(NC(=O)CN(C)C(=O)CNC(=O)c2ccc(Oc3ccccc3)cc2)c1	Rab9 promoter act inconclusive, FLuc counter 6µM (no result: Luc counter, SMN2 splice enh)
CC(C)(C)c1ccc(OCC(=O)Nc2ccncc2)c(Br)c1	FLuc counter 21.3µM (no result: Luc counter, SMN2 splice enh)
CNC(=O)c1ccc(-c2ccccc2)s1	Rab9 promoter act inconclusive, FLuc counter 13.5µM, NPC1 prom act inconclusive, ELG1 genotoxic inconclusive
O=C(NCc1cccc(Cl)c1)C1CCCN(c2ncnc3onc(-c4ccc(F)cc4)c23)C1 (configuration not stated)	none (no result: Luc counter, SMN2 splice enh, Rab9 promoter act, NPC1 prom act, ELG1 genotoxic)
Cc1cccc(C(=O)NNC(=O)c2ccccc2C)c1	FLuc counter inconclusive
CC(C)OC(=O)CSc1nnnn1-c1ccc2c(c1)OCCO2	Rab9 promoter act inconclusive, FLuc counter 17µM
COCCNC(=O)CN1C(=O)CCn2nc(-c3cn(C)c4ccccc34)cc21	none (no result: Luc counter, SMN2 splice enh, Rab9 promoter act, NPC1 prom act, ELG1 genotoxic)
Cc1ccc(C#N)c(SCC(=O)Nc2nccs2)n1	SMN2 splice enh 1.8µM, Rab9 promoter act 0.45µM, NPC1 prom act 0.79µM, ELG1 genotoxic 1.8µM
COCCn1c(SCc2ccc(C(=O)OC)o2)nc2cc(Cl)ccc2c1=O	Rab9 promoter act 3.5µM
COc1ccc(OC)c(/C=C2\SC(N3CCCC(C)C3)=NC2=O)c1 (configuration not stated)	FLuc counter inconclusive (no result: Luc counter, SMN2 splice enh)
CCOC(=O)c1cnn(Cc2ccccc2)c1N	none
Cc1occc1C(=O)O/N=C(\N)c1ccccc1	Rab9 promoter act 0.447µM, FLuc counter 1.9µM, NPC1 prom act 0.447µM, ELG1 genotoxic inconclusive (no result: Luc counter, SMN2 splice enh)
CN(C)C(CNC(=O)c1ccc(NC(=O)c2cccs2)cc1)c1ccccc1 (configuration not stated)	none (no result: Luc counter, SMN2 splice enh)
O=C(c1cc(C(F)(F)F)cc(C(F)(F)F)c1)N1CCC2(CC1)CN(c1ncccn1)C2	none (no result: Rab9 promoter act, FLuc counter, NPC1 prom act, ELG1 genotoxic)
Cc1ccc(C)c(C(=O)COC(=O)CCN2C(=O)C3C4CCC(C4)C3C2=O)c1 (configuration not stated)	FLuc counter 12µM (no result: Luc counter, SMN2 splice enh)
CCN(CC)C(=O)c1sc(NC(=O)c2nc3ncccn3n2)c(C(=O)OC)c1C	none (no result: Luc counter, Rab9 promoter act, NPC1 prom act, ELG1 genotoxic)
CN(C(=O)CSc1nc2ccc(NC(=O)c3cccc(F)c3)cc2s1)c1ccccc1	none (no result: Luc counter, SMN2 splice enh, Rab9 promoter act, NPC1 prom act, ELG1 genotoxic)
COc1ccc(OC)c(C(=O)COC(=O)c2ccccc2O)c1	FLuc counter 12µM
CCN(CC)c1ccc(/C=N/NC(=O)c2ccc(Br)o2)cc1	SMN2 splice enh 11.2µM, Rab9 promoter act 3.16µM, FLuc counter 3.01µM, NPC1 prom act 2.24µM, ELG1 genotoxic inconclusive
CCC(=O)Nc1cccc(C2=NOC3(C2)C[C@H](C(N)=O)N(C(=O)c2ccc(Cl)cc2)C3)c1 (some centres not stated)	none (no result: Luc counter, SMN2 splice enh)
CCCc1nn(C)c(C(=O)Nc2ccc(C(C)(C)C)cc2)c1Cl	FLuc counter inconclusive
O=C(COC(=O)c1ccc(O)cc1)Nc1cc(C(F)(F)F)ccc1Cl	none
Cn1c(SCC(=O)c2ccccc2)nnc1-c1cnccn1	Rab9 promoter act 3.2µM, FLuc counter inconclusive, NPC1 prom act inconclusive, ELG1 genotoxic inconclusive
O=C(OCC(=O)c1cccs1)c1ccccc1	Luc counter 8.9µM, FLuc counter 0.95µM, ELG1 genotoxic inconclusive
O=C(COC(=O)c1cccnc1Cl)c1ccc(Cl)cc1Cl	FLuc counter 0.757µM
C/C=C/CSc1nc2c(c(=O)[nH]c(=O)n2C)n1Cc1ccc(C)cc1	ELG1 genotoxic 21µM
Cc1ccc(C(=O)N2CCN(c3cccc(Cl)c3)CC2)cc1-n1c(C)nc2cccnc21	none (no result: Luc counter, SMN2 splice enh, Rab9 promoter act, NPC1 prom act, ELG1 genotoxic)
CC(=O)c1ccc(NC(=S)N2CCCCCC2)cc1	SMN2 splice enh inconclusive, Rab9 promoter act inconclusive, FLuc counter inconclusive, ELG1 genotoxic inconclusive
CCc1cccc2nc3c(c([Si](C)(C)C)c12)Cn1c-3cccc1=O	SMN2 splice enh inconclusive (no result: Rab9 promoter act, FLuc counter, NPC1 prom act, ELG1 genotoxic)
Cc1csc(NC(=O)c2cc(C)on2)n1	Rab9 promoter act 2.2µM, FLuc counter 11µM, NPC1 prom act 2.2µM, ELG1 genotoxic inconclusive (no result: Luc counter, SMN2 splice enh)
CC(=O)Nc1cccc(C(=O)N/N=C/c2ccc(F)cc2)c1	Rab9 promoter act 1.4µM, FLuc counter 6µM, NPC1 prom act 2.8µM, ELG1 genotoxic 16µM

Assay outcomes as filed in PubChem BioAssay.
